PubChem BioAssay (NCATS)
Records with an inconclusive call do not appear. The source made the active and inactive calls. The call rests on the fitted dose curve; in most records, active means well fitted curve in the direction sought with a large enough effect; inconclusive means small, poorly fitted or top-dose-only effect, or another doubt; inactive means no such curve, though single readings can be large; an effect the other way counts as inactive or inconclusive.

Experiments:
[1] = qHTS of pediatric cancer cell lines to identify multiple opportunities for drug repurposing: Primary screen for BT-37 cells (AID 1347094);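 further: series mostly up to about 57 µM; plate controls were DMSO for no effect and bortezomib for full effect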
Procedure, shortened: (§1)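 500-1,000 cells/well; 5 h pre-incubation 37 °C/5% CO2; compound pinned; 48 h; CellTiter-Glo, 15 min RT; luminescence. MIPE 11-pt from 0.78 nM, NPC 8-pt from 0.59 nM final. Bortezomib 2.3 µM final as positive control.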

[2] = qHTS of pediatric cancer cell lines to identify multiple opportunities for drug repurposing: Primary screen for NB-EBc1 cells (AID 1347095); further: potency means the concentration at half of the fitted maximal effect;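 on activity change, negative = cytotoxic: plate controls were DMSO neutral control for no effect and bortezomib for full effect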
Procedure, shortened: as §1

[3] = qHTS of pediatric cancer cell lines to identify multiple opportunities for drug repurposing: Primary screen for U-2 OS cells (AID 1347096);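 further: plate controls were DMSO wells for no effect and bortezomib positive control wells for full effect; nearly all actives have a fitted effect of over 50% in size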
Procedure, shortened: (§2)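 Cells (500-1,000/well) in growth media were settled 5 h at 37 degrees C, then given compounds for 48 h. Viability was read as CellTiter-Glo luminescence. Primary runs used MIPE at 11 points (0.78 nM-46 µM) and NPC at 8 points (0.59 nM-46 µM); follow-ups used 11 points.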

[4] = qHTS of pediatric cancer cell lines to identify multiple opportunities for drug repurposing: Primary screen for Saos-2 cells (AID 1347097); further: nearly all actives have a fitted effect of over 40% in size; further: potency means the concentration at half of the fitted maximal effect; on activity change, negative = cytotoxic: on the % scale 0 is the no-effect control and ±100 the full control effect
Procedure, shortened: as §1

[5] = qHTS of pediatric cancer cell lines to identify multiple opportunities for drug repurposing: Primary screen for NB1643 cells (AID 1347099);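 further: plate controls were DMSO neutral control for no effect and bortezomib positive control for full effect; nearly all actives have a fitted effect of over 50% in size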
Procedure, shortened: as §1

[6] = qHTS of pediatric cancer cell lines to identify multiple opportunities for drug repurposing: Primary screen for LAN-5 cells (AID 1347100);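 further: plate controls were DMSO neutral control for no effect and bortezomib positive control for full effect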
Procedure, shortened: as §2

[7] = qHTS of pediatric cancer cell lines to identify multiple opportunities for drug repurposing: Primary screen for BT-12 cells (AID 1347101); further: nearly all actives have a fitted effect of over 25% in size; further: potency means the concentration at half of the fitted maximal effect;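 on activity change, negative = cytotoxic: plate controls were DMSO for no effect and bortezomib positive control for full effect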
Procedure, shortened: (§3)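 Cells (500-1,000/well) rested 5 h, then received compounds for 48 h; metabolically active cells were measured by CellTiter-Glo luminescence. Final concentrations spanned up to 46 µM (MIPE, 11-point) or 0.59 nM-46 µM (NPC, 8-point) in primary screens, 11-point in follow-ups.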

[8] = qHTS of pediatric cancer cell lines to identify multiple opportunities for drug repurposing: Primary screen for OHS-50 cells (AID 1347103); further: nearly all actives have a fitted effect of over 40% in size; further: potency means the concentration at half of the fitted maximal effect;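 on activity change, negative = cytotoxic: plate controls were DMSO neutral control for no effect and bortezomib positive control for full effect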
Procedure, shortened: as §3

[9] = qHTS of pediatric cancer cell lines to identify multiple opportunities for drug repurposing: Primary screen for RD cells (AID 1347104);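 further: plate controls were DMSO for no effect and bortezomib for full effect; nearly all actives have a fitted effect of over 55% in size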
Procedure, shortened: as §1

[10] = qHTS of pediatric cancer cell lines to identify multiple opportunities for drug repurposing: Primary screen for MG 63 (6-TG R) cells (AID 1347105); further: on the % scale 0 is the no-effect control and ±100 the full control effect; nearly all actives have a fitted effect of over 50% in size
Procedure, shortened: as §1

[11] = qHTS of pediatric cancer cell lines to identify multiple opportunities for drug repurposing: Primary screen for control Hh wild type fibroblast cells (AID 1347106);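 further: series mostly up to about 46 µM; on the % scale 0 is the no-effect control and ±100 the full control effect; a drop in luminescence marks cytotoxicity and a rise apparent proliferation; nearly all actives have a fitted effect of over 55% in size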
Procedure, shortened: as §2

[12] = qHTS of pediatric cancer cell lines to identify multiple opportunities for drug repurposing: Primary screen for Rh30 cells (AID 1347107); further: series mostly up to about 46 µM; on the % scale 0 is the no-effect control and ±100 the full control effect; nearly all actives have a fitted effect of over 75% in size
Procedure, shortened: as §2

[13] = qHTS of pediatric cancer cell lines to identify multiple opportunities for drug repurposing: Primary screen for Rh41 cells (AID 1347108);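 further: series mostly up to about 46 µM; luminescence drop marks cytotoxic hits; nearly all actives have a fitted effect of over 70% in size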
Procedure, shortened: as §1

[14] = qHTS of pediatric cancer cell lines to identify multiple opportunities for drug repurposing: Primary screen for Rh18 cells (AID 1347102); further: on the % scale 0 is the no-effect control and ±100 the full control effect; nearly all actives have a fitted effect of over 65% in size
Procedure, shortened: as §2

[15] = qHTS of pediatric cancer cell lines to identify multiple opportunities for drug repurposing: Primary screen for SK-N-SH cells (AID 1347098);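 further: DMSO served as neutral control and bortezomib at 2.3 µM as positive control; on the % scale 0 is the no-effect control and ±100 the full control effect; nearly all actives have a fitted effect of over 65% in size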
Procedure, shortened: as §3

[16] = qHTS of pediatric cancer cell lines to identify multiple opportunities for drug repurposing: Confirmatory screen for NB1643 cells (AID 1347109); further: nearly all actives have a fitted effect of over 45% in size; further: potency means the concentration at half of the fitted maximal effect;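 on activity change, negative = cytotoxic: plate controls were DMSO for no effect and bortezomib for full effect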
Procedure, shortened: as §2

[17] = qHTS of pediatric cancer cell lines to identify multiple opportunities for drug repurposing: Confirmatory screen for SK-N-MC cells (AID 1347111);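 further: cells exposed to compound for 48 h before the readout; nearly all actives have a fitted effect of over 70% in size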; further: potency means the concentration at half of the fitted maximal effect;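 on activity change, negative = cytotoxic: plate controls were DMSO for no effect and bortezomib for full effect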
Procedure, shortened: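 Metabolically active cells were quantified by ATP-dependent luminescence (CellTiter-Glo, 15 min at room temperature) following 48 h treatment. Cells had been plated at 500-1,000 per well and settled for 5 h beforehand.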

[18] = qHTS of pediatric cancer cell lines to identify multiple opportunities for drug repurposing: Confirmatory screen for BT-12 cells (AID 1347112); further: nearly all actives have a fitted effect of over 55% in size; further: potency means the concentration at half of the fitted maximal effect; on activity change, negative = cytotoxic: on the % scale 0 is the no-effect control and ±100 the full control effect
Procedure, shortened: as §2

[19] = qHTS of pediatric cancer cell lines to identify multiple opportunities for drug repurposing: Confirmatory screen for A673 cells (AID 1347110);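 further: potency means the concentration at half of the fitted maximal effect; cells exposed to compound for 48 h before the viability read; nearly all actives have a fitted effect of over 65% in size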
Procedure, shortened: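 Concentration-response curves came straight from titrations: 11 points (0.78 nM to 46 µM) for MIPE and several concentrations (0.59 nM to 46 µM) for NPC in primary, 11 points in follow-up. Readout: ATP luminescence at 48 h.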

[20] = qHTS of pediatric cancer cell lines to identify multiple opportunities for drug repurposing: Confirmatory screen for LAN-5 cells (AID 1347113); further: potency means the concentration at half of the fitted maximal effect; nearly all actives have a fitted effect of over 65% in size
Procedure, shortened: as §2

CCN(CC)C(C)CN1c2ccccc2Sc2ccccc21 (stereo unspecified)
inactive: Potency [1] | Potency [2] | Potency [3] | Potency [4] | Potency [5] | Potency [6] | Potency [7] | Potency [8] | Potency [9] | Potency [10] | outcome [11] | outcome [12] | Potency [13]

CC(=O)c1ccc2c(c1)N(CCCN(C)C)c1ccccc1S2
inactive: Potency [1] | Potency [2] | Potency [3] | Potency [4] | Potency [5] | Potency [6] | Potency [7] | Potency [14] | outcome [11] | outcome [12] | Potency [13]

C[C@H]1O[C@@H](n2cc(F)c(=O)[nH]c2=O)[C@H](O)[C@@H]1O
active: Potency [2] 2.99 µM
inactive: Potency [1] | Potency [3] | Potency [4] | Potency [15] | Potency [5] | Potency [7] | Potency [14] | Potency [9] | Potency [10] | outcome [11] | outcome [12] | Potency [13]

Nc1nc2c(ncn2CCC(CO)CO)c(=O)[nH]1
inactive: Potency [1] | Potency [2] | Potency [3] | Potency [4] | Potency [15] | Potency [5] | Potency [7] | Potency [8] | Potency [9] | Potency [10] | outcome [11] | outcome [12] | Potency [13]

c1ccc2c(CC3=NCCN3)cccc2c1
inactive: Potency [1] | Potency [2] | Potency [3] | Potency [15] | Potency [5] | Potency [6] | Potency [9] | Potency [10] | outcome [11] | outcome [12] | Potency [13]

C#CCN(C)Cc1ccccc1
inactive: Potency [1] | Potency [2] | Potency [3] | Potency [4] | Potency [15] | Potency [5] | Potency [7] | Potency [14] | Potency [8] | Potency [9] | Potency [10] | outcome [11] | outcome [12] | Potency [13]

C[C@](N)(Cc1ccc(O)cc1)C(=O)O
inactive: activity change, negative = cytotoxic [1] 0.899% [at 6.03 µM] | activity change, negative = cytotoxic [2] 16.2% [at 4.84 µM] | activity change, negative = cytotoxic [3] 7.56% [at 4.84 µM] | activity change, negative = cytotoxic [4] -22.2% [at 4.84 µM] | activity change, negative = cytotoxic [15] -0.998% [at 6 µM] | activity change, negative = cytotoxic [7] 0.753% [at 6.03 µM] | activity change, negative = cytotoxic [14] 14.1% [at 4.84 µM] | activity change, negative = cytotoxic [8] -5.63% [at 6.18 µM] | activity change, negative = cytotoxic [10] -28.9% [at 4.84 µM] | activity change, negative = cytotoxic [11] 5.39% [at 4.84 µM] | activity change, negative = cytotoxic [12] -4.89% [at 4.84 µM] | activity change, negative = cytotoxic [13] -37.3% [at 4.84 µM] | activity change, negative = cytotoxic [16] 4.45% [at 5.01 µM] | activity change, negative = cytotoxic [17] 6.85% [at 5.01 µM] | activity change, negative = cytotoxic [18] -3.72% [at 5.01 µM]

CC1(C)Oc2ccc(C#N)cc2[C@@H](N2CCCC2=O)[C@@H]1O
inactive: Potency [1] | Potency [2] | Potency [3] | Potency [15] | Potency [5] | Potency [7] | Potency [14] | Potency [8] | Potency [9] | Potency [10] | outcome [11] | outcome [12] | Potency [13]

Cn1c(=O)c2c(ncn2CC2OCCO2)n(C)c1=O
inactive: Potency [1] | Potency [2] | Potency [3] | Potency [4] | Potency [15] | Potency [5] | Potency [7] | Potency [14] | Potency [9] | Potency [10] | outcome [11] | outcome [12] | Potency [13]

N[C@@H](CSSC[C@H](N)C(=O)O)C(=O)O
inactive: activity change, negative = cytotoxic [1] 3.9% [at 0.745 µM] | activity change, negative = cytotoxic [2] -0.714% [at 0.597 µM] | activity change, negative = cytotoxic [3] 6.12% [at 0.597 µM] | activity change, negative = cytotoxic [4] -6.38% [at 0.597 µM] | activity change, negative = cytotoxic [5] -5.83% [at 0.597 µM] | activity change, negative = cytotoxic [6] 6.24% [at 0.597 µM] | activity change, negative = cytotoxic [7] 5.67% [at 0.745 µM] | activity change, negative = cytotoxic [14] 0.304% [at 0.597 µM] | activity change, negative = cytotoxic [8] 6.93% [at 0.73 µM] | activity change, negative = cytotoxic [9] 5.61% [at 0.597 µM] | activity change, negative = cytotoxic [10] 0.733% [at 0.597 µM] | activity change, negative = cytotoxic [11] 21.8% [at 0.597 µM] | activity change, negative = cytotoxic [12] 12% [at 0.597 µM] | activity change, negative = cytotoxic [13] 8.25% [at 0.597 µM]

CCCCC/C(C=O)=C\c1ccccc1
active: Potency [4] 53.1 µM | Potency [7] 0.155 µM | Potency [8] 0.001 µM | Potency [16] 7.37 µM | Potency [19] 2.93 µM | Potency [17] 9.27 µM | Potency [18] 26.1 µM | Potency [20] 5.22 µM
inactive: Potency [1] | Potency [2] | Potency [3] | Potency [15] | Potency [5] | Potency [9] | Potency [10] | outcome [11] | outcome [12] | Potency [13]

CCCCOC(=O)c1ccc(O)cc1
inactive: Potency [1] | Potency [2] | Potency [3] | Potency [15] | Potency [5] | Potency [6] | Potency [14] | Potency [9] | Potency [10] | outcome [11] | outcome [12] | Potency [13]

NC(N)=NCCC[C@H](N)C(=O)O
inactive: activity change, negative = cytotoxic [1] 4.21% [at 6.03 µM] | activity change, negative = cytotoxic [2] 12% [at 4.84 µM] | activity change, negative = cytotoxic [3] 2.69% [at 4.84 µM] | activity change, negative = cytotoxic [15] -0.158% [at 6 µM] | activity change, negative = cytotoxic [5] 7.96% [at 4.84 µM] | activity change, negative = cytotoxic [7] 1.23% [at 6.03 µM] | activity change, negative = cytotoxic [14] 15.1% [at 4.84 µM] | activity change, negative = cytotoxic [8] -1.99% [at 6.18 µM] | activity change, negative = cytotoxic [9] 2.4% [at 4.84 µM] | activity change, negative = cytotoxic [10] -20.2% [at 4.84 µM] | activity change, negative = cytotoxic [11] 15% [at 4.84 µM] | activity change, negative = cytotoxic [12] 18% [at 4.84 µM] | activity change, negative = cytotoxic [13] 10.4% [at 4.84 µM]

NC(CSCC(=O)O)C(=O)O (stereo unspecified)
inactive: Potency [1] | Potency [2] | Potency [3] | Potency [4] | Potency [15] | Potency [5] | Potency [7] | Potency [14] | Potency [9] | Potency [10] | outcome [11] | outcome [12] | Potency [13]
